This is part of a sample that, as a whole, favours compounds with a hit. Of some 83,000 tested, about 20% had one in any assay.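 Treatment: one concentration, 48 hours, 96-well format. Scoring: percent growth, with anything below 10 considered active.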 Unmarked numbers belong to inactive results. Calls of active or inactive are those of the source.
Tested on: MDA-MB-468 breast
Experiment: NCI-60 one-dose screen, 48 h (100 = growth as untreated, 0 = no growth, -100 = all killed)
Conditions: 10 µM unless noted

## COc1ccc(C(=O)N2c3ccccc3Sc3ccccc32)c(OC)c1
  growth: 0.159% (active)

## COc1ccc2[nH]c(O)c(/C=c3/cc4c(c(-c5ccc(F)cc5)n3)=Nc3ccccc3-4)c2c1
  growth: 67.4%

## CCOC(=O)c1c(C)nc2c(c1N)/C(=C/c1ccccn1)C(=O)N2Cc1ccccc1
  growth: -49.5% (active)

## CCOC(=O)c1ccc2c(c1)[n+](=O)c(C(=O)C1CCCS1)c(C(F)(F)F)n2[O-] (stereo not drawn)
  growth: -80.5% (active)

## CCCCCCCCn1ccc2cc(NC(=O)Cn3cc(CN4CCCCC4)nn3)ccc21
  growth: -14.6% (active)

## COc1ccc(-n2nnc(C(=O)O)c2-c2cc(OC)c(OC)c(OC)c2)cc1
  growth: 102%

## NC(N)=NC(N)=NCCCc1ccccc1
  growth: -0.206% [100 µM] (active)

## COc1cc2c(cc1OC)C(=O)OC2
  growth: 97.1%

## O=c1c2c(O)cccc2oc2c3c(cc(O)c12)O[C@H]1OC=C[C@@H]31
  growth: 30.2%

## CNC(=O)c1cc(Oc2ccc3c(c2)sc2nc(-c4ccc(N(C)C)cc4)cn23)ccn1
  growth: 36.5%

## O=C(CSc1nc2c(n1Nc1ccccc1)-c1ccccc1SC2)Nc1nccs1
  growth: 104%

## CC(C)c1nc(N(C)S(C)(=O)=O)nc(-c2ccc(F)cc2)c1/C=C/C(=O)C[C@@H](O)CC(=O)O
  growth: 113%

## C=C1/C(=C\C=C2/CCC[C@]3(C)[C@@H]([C@H](C)CCCC(C)(C)O)CC[C@@H]23)C[C@@H](OC(=O)CBr)C[C@@H]1O
  growth: 72.8%

## COc1cc2nc(NC3CCC3)nc(NC3CCN(C(C)C)CC3)c2cc1OC
  growth: 16.5%

## Cc1cc(CC(C)CC(C)(C)C)n(O)c(=O)c1 (stereo not drawn) (tested in a mixture with another compound)
  growth: -7.41% (active)

## COc1ccc(-c2cc(-c3cc(OC)c(OC)c(OC)c3)c(C#N)c(=O)n2CCCCCC(=O)NO)cc1
  growth: 97.4%

## CCn1c(SCC(=O)c2ccc(Br)cc2)nnc1-c1cc2c([nH]c3ccccc32)c(-c2cccc(O)c2)n1
  growth: 83.9%

## C=C1CC[C@@H]2[C@](C)(COC(C)=O)[C@H](OC(C)=O)CC[C@@]2(C)[C@@H]1CC(Nc1ccc(S(=O)(=O)Nc2nccc(C)n2)cc1)C1=CCOC1=O (stereo partly drawn)
  growth: -45.8% (active)

## CC(C)(C)n1cc(-c2ccnc(NCCCNS(=O)(=O)c3ccc(Cl)cc3)c2)c(-c2cccc(F)c2)n1
  growth: 48.4%

## COc1cc(-c2nc3ccc(-c4nnc(SCC(=O)Nc5ccc(C(=O)/C=C/c6ccc(Cl)cc6)cc5)o4)cc3[nH]2)cc(OC)c1OC
  growth: 93%

## C[C@H](C(=O)Nc1ccc(S(N)(=O)=O)cc1)S(=O)(=O)c1ccccc1
  growth: 102%

## Cn1nccc1Nc1nccc(-c2ccn([C@H](CO)c3ccc(Cl)c(F)c3)c(=O)c2)n1
  growth: 129%

## Cc1cc(Nc2cccc(F)c2)nc(NCc2ccccc2)n1
  growth: 16.2%

## Cc1ccc(-n2nc3c(c(C#N)c2=O)CC(c2ccccc2[N+](=O)[O-])C([N+](=O)[O-])=C3O)cc1 (stereo not drawn)
  growth: 94%

## COc1cc(OC)c(C(=O)/C=C/c2cccc(C(F)(F)F)c2)c(OC)c1
  growth: -9.39% (active)

## CC(=O)Oc1ccccc1C(=O)N=C1[Se]CCCN1C(=O)c1ccccc1OC(C)=O
  growth: -19.2% (active)

## COc1ccc(-c2nn(-c3ccc(NC(=O)Nc4ccc(Cl)c(C(F)(F)F)c4)cc3)cc2-c2ccncc2)cc1Cl
  growth: -46.4% (active)

## CCOc1ccc(I)cc1
  growth: 105%

From PubChem BioAssay (NCI)
